In PubChem BioAssay AID1259318 (Sanford-Burnham Center for Chemical Genomics, 2017):
The campaign covered roughly 370,000 compounds. About 3,000 (0.81%) were called active.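 Rule for the calls: active = activity above about 14% (limit read from the data; passing the limit was not always enough); inactive = the rest.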 The full list was thinned out, with actives kept by preference.

Molecular target: Nuclear receptor subfamily 1 group D member 1 (Homo sapiens) (UniProt P20393)
Experiment: modulators of Rev-erb alpha DNA binding, primary screen, biochemical, FITC-DNA, fluorescence polarization, uHTS (AID 1259318);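 note: 0% = DMSO wells with 35 nM protein and 100% = DMSO wells with 750 nM protein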
Details: Rev-erbα–FITC-DNA binding, 90 min, at 10 µM, active compounds read high

Chain of Nuclear receptor subfamily 1 group D member 1 (Homo sapiens) (P20393 whole entry, looked up): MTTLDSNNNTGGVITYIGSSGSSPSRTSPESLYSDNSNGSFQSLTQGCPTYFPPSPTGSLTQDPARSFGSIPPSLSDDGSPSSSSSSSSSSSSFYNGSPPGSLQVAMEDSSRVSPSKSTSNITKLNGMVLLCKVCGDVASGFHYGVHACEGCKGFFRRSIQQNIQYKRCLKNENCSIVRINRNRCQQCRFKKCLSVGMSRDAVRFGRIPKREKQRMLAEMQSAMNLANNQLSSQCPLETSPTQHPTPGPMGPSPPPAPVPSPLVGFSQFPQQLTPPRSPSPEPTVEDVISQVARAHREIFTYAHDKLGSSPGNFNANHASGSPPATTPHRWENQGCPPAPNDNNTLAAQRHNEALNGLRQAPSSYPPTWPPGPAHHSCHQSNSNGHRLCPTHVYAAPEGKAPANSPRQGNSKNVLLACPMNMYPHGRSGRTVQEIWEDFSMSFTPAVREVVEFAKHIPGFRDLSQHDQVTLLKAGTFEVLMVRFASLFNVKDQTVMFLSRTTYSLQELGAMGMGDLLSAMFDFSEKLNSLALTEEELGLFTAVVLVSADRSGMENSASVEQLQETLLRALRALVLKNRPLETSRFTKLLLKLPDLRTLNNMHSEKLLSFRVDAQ

Row | SMILES | activity
1 | COC(=O)CN(CCCl)P1(=O)OCCCN1CCCl (stereo not given) | 15.9% (active)
2 | O=C1N=c2ccccc2=C/C1=C\c1c(O)[nH]c(=S)[nH]c1=O | -4.55% (inactive)
3 | c1ccc2sc(SNC3CCCCC3)nc2c1 | 6.27% (inactive)
4 | CCOC(=O)C1=C(C)OC(N)=C(C(=O)OC)C12C(=O)Nc1ccc(Br)cc12 (stereo not given) | 4.04% (inactive)
5 | COc1ccccc1N=Nc1c(O)[nH]c(=S)[nH]c1=O | 28.1% (active)
6 | C=CCNCCCCCCCCCC (tested in a mixture with another compound) | -9.67% (inactive)
7 | CC(=O)O[C@H]1CC[C@@]2(C)C(=CCC3C2CC[C@]2(C)C(=O)CCC32)C1 (stereo not given in full) | 2.71% (inactive)
8 | CCC(C)C(=O)O[C@H]1[C@H](O)C2C(CN3CC(C)CCC3[C@@]2(C)O)C2C[C@]34O[C@]5(O)C(OC(=O)C(C)(O)CC)CC[C@@]3(C)C5[C@H](OC(C)=O)[C@@H](OC(C)=O)C4[C@@]21O (stereo not given in full) | -4.52% (inactive)
9 | CCN(CC)C(=O)[C@@H]1C=C2c3cccc4[nH]c(Br)c(c34)C[C@H]2N(C)C1 | -1.01% (inactive)
10 | CCOCCc1c(O)[nH]c(=S)[nH]c1=O | -0.86% (inactive)
